Hits are enriched below; roughly 2.8% of the tested compounds scored in any of these assays.
Giardia killer = Giardia lamblia killing | actives 0.15% (n = 340,000) | activity change, % at 7.66 µM, hits read low | Giardia lamblia trophozoite viability; in the data active means activity change below about -80%; inconclusive means between about -30% and that limit;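 further: parasites exposed to compound for two days anaerobically before the ATP read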
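Giardia lamblia trophozoites (100 cells/well) were incubated with compounds for 48 h at 37 deg C under anaerobic conditions. Viability was read as ATP content by one-step luminescence after 15-30 min at room temperature.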
B2AR arrestin = agonists driving beta-arrestin recruitment to human beta2-adrenergic receptor; Potency, µM (doses to about 46.1 µM), hits mostly activators; actives 0.02% (n = 330,000); P07550; beta-arrestin recruitment to beta2AR, cell-based reporter; AID 492947; active means well fitted activation curve with a large enough effect; inconclusive means small, poorly fitted or top-dose-only effect; further: nearly all actives have a fitted effect of over 65% in size
DRD3 antagonist = D3 dopamine receptor (human) antagonism; actives 2.5% (n = 360,000); D3R cells, DiscoveRx beta-arrestin luminescence, antagonist mode; stronger effect = lower value; max response, negative = inhibition, %; in the data active means max response below about -50%; inconclusive means no clear call, values can overlap the other calls
Target sequence (P35462 whole entry, looked up): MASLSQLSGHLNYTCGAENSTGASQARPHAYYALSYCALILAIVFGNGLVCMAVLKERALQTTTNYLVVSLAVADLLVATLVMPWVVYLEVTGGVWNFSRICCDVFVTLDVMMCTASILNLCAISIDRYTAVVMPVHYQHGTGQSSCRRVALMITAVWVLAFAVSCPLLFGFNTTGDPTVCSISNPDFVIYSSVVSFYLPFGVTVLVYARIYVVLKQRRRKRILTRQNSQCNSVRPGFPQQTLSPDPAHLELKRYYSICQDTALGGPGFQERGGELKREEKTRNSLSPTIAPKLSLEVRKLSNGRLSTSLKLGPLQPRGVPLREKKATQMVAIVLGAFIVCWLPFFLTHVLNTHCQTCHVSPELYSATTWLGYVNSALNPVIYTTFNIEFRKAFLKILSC
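Cells plated overnight at 1500 cells/well, then exposed to library compounds with dopamine controls for 90 minutes at 37 degrees C. DiscoveRx reagent added for 30–60 minutes at room temperature; luminescence read, quantitative HTS format.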
DRD3 agonist = agonists of human D3 dopamine receptor | D3R DiscoveRx beta-arrestin cells, luminescence, 90 min | max activation, % | actives 0.58% (n = 410,000) | AID 652048; in the data active means max activation above about 30%
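Agonist-mode cell screen: cells plated at 1500/well and incubated overnight at 37 °C, then exposed to library compounds for 90 min at 37 °C. Detection reagent was added for 30–60 min at room temperature, and luminescence was read.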
Hits are given with their value; ! = not active in a repeat; [ ] = remark or other dose.

O=C(O)c1ccc(N/N=C/c2cc3cc4c(cc3nc2Cl)OCCO4)cc1 was read as Giardia killer -88, B2AR arrestin inactive, DRD3 antagonist inactive and DRD3 agonist inactive.
Screening CC(=O)Nc1ccc(N=NC2C(=O)N(C(N)=S)N=C2C)cc1 (stereo not drawn) returned Giardia killer inactive, B2AR arrestin inactive, DRD3 antagonist inactive and DRD3 agonist inactive.
Screening COc1ccc(CNCCCSc2ncccn2)c(OC)c1 returned Giardia killer inactive, B2AR arrestin inactive, DRD3 antagonist inactive and DRD3 agonist inactive.
For COc1ccc2cc(S(=O)(=O)c3ccccc3F)c(=O)oc2c1 the results were DRD3 agonist inactive.
CN1CCN(C(=O)c2ccccc2NS(=O)(=O)c2ccc(F)cc2)CC1 was read as Giardia killer inactive, B2AR arrestin inactive, DRD3 antagonist -63 and DRD3 agonist inactive.
For COC(=O)c1ccccc1NC(=O)NCc1ccc2c(c1)CCN2C(=O)c1ccccc1 the results were DRD3 agonist inactive.
Screening CCN1CCCC1CNC(=O)c1cc(S(=O)(=O)CC)ccc1OC (stereo not drawn) returned DRD3 agonist inactive.
Screening NCCCN(Cc1ccc(Cl)cc1)c1ccc(Br)cn1 returned Giardia killer inactive.
For CC(C)(C)[C@@H]1COC(=O)[C@H](Cc2ccc(F)cc2)C/C=C\C[C@@H](CC(=O)N(CCO)Cc2ccccc2)C(=O)N1 the results were Giardia killer inactive, B2AR arrestin inactive, DRD3 antagonist inactive and DRD3 agonist 42.2.
O=C1NC[C@H](CCCCN2C[C@H](Cc3ccc(O)cc3)N(Cc3ccccc3)C(=O)C2=O)N(CCc2ccc(O)cc2)C1=O was read as DRD3 antagonist inactive and DRD3 agonist 37.
`CCOc1ccc(-c2[nH]nc3c2C(c2cccnc2)C(C#N)=C(N)O3)cc1` (stereo not drawn) gave Giardia killer inactive, B2AR arrestin inactive, DRD3 antagonist -51 and DRD3 agonist inactive.
`CCOCCc1nnc(NC(=O)Cc2c(F)cccc2Cl)s1` gave Giardia killer inactive, B2AR arrestin inactive, DRD3 antagonist inactive and DRD3 agonist 34.7.
`CCCCNC1=CC(=O)C(=O)c2ccccc21` gave Giardia killer inactive, B2AR arrestin inactive, DRD3 antagonist inactive and DRD3 agonist inactive.
Screening O=C(Cn1c(-c2cncs2)nc2ccccc21)NCc1ccccc1 returned Giardia killer inactive, B2AR arrestin inactive, DRD3 antagonist -84 and DRD3 agonist inactive.
Screening Brc1c(CSc2nc3ccccc3o2)nc2ncccn12 returned Giardia killer inactive, B2AR arrestin inactive, DRD3 antagonist inactive and DRD3 agonist inactive.
`CC(C)Nc1ccc(C(CC(N)=O)NC(=O)c2ccc(Br)cc2)cc1[N+](=O)[O-]` (stereo not drawn) gave Giardia killer inactive, B2AR arrestin inactive, DRD3 antagonist inactive and DRD3 agonist inactive.
`O=c1c(N=Nc2ccccc2)c[nH]n1-c1ccccc1` gave DRD3 antagonist -61.9 and DRD3 agonist inactive.
COc1ccc(C(CNC(=O)c2cc3ccccc3o2)N2CCCCC2)cc1 (stereo not drawn) was read as Giardia killer inactive, B2AR arrestin inactive, DRD3 antagonist -73.8 and DRD3 agonist inactive.
`O=C(N/N=C(\c1ccccc1)c1cccnc1)c1ccc(O)cc1` gave Giardia killer inactive, B2AR arrestin inactive, DRD3 antagonist inactive and DRD3 agonist inactive.
For NCCCC[C@H]1CNC(=O)C(=O)N1CCCCC1CCCCC1 the results were Giardia killer inactive, B2AR arrestin inactive, DRD3 antagonist inactive and DRD3 agonist inactive.
`CCOC(=O)c1c(C)n(C)c2ccc(OC)c(NC(=O)CCN3CCC(Cc4ccccc4)CC3)c12` gave Giardia killer inactive, B2AR arrestin inactive, DRD3 antagonist -120.4 and DRD3 agonist inactive.
For COC(=O)C1(Cc2cc(-c3cccc(Br)c3)no2)CCN(C(=O)OC(C)(C)C)CC1 the results were Giardia killer inactive, B2AR arrestin inactive, DRD3 antagonist inactive and DRD3 agonist inactive.
O=C(CCN1C(=O)COc2ccccc21)NCCN1CCN(c2cccc(Cl)c2)CC1 was read as Giardia killer inactive, B2AR arrestin inactive, DRD3 antagonist -69 and DRD3 agonist inactive.
Screening CCOC(=O)c1cnn(-c2ccccc2)c1NC(=O)C(F)(F)C(F)(F)C(F)(F)F returned Giardia killer inactive, B2AR arrestin inactive, DRD3 antagonist -68 and DRD3 agonist inactive.
For C[C@H](CSC(=O)c1ccccc1)C(=O)N1C[C@@H](Sc2ccccc2)C[C@H]1C(=O)O the results were DRD3 agonist inactive.
Screening Cn1c(=O)c2cc(C(=O)N3CCN(c4cccc(C(F)(F)F)c4)CC3)sc2c2ccccc21 returned DRD3 agonist inactive.
`COc1cccc(NC(=O)c2sc3nc(C)c(C(=O)Nc4ccc(C)cc4C)c(-c4cccs4)c3c2N)c1` gave DRD3 agonist inactive.
For Oc1c(Cl)cc(Cl)cc1C=Nc1ccc2c(c1)OCCO2 the results were Giardia killer inactive, B2AR arrestin inactive, DRD3 antagonist -52 and DRD3 agonist inactive.
For N=c1ccn2c(n1)OC1C(O)[C@@H](CO)O[C@H]12 (stereo partly drawn) the results were Giardia killer inactive.
`O=[N+]([O-])c1cccc(Cl)c1NCCNS(=O)(=O)c1ccccc1` gave Giardia killer inactive, B2AR arrestin inactive, DRD3 antagonist -56 and DRD3 agonist inactive.
`CC(C)(C)n1nnnc1C(c1ccccc1)N1CCN(CCN2CCOCC2)CC1` (stereo not drawn) gave DRD3 antagonist inactive and DRD3 agonist inactive.
Screening O=C(COc1ccccc1F)Nc1ccc2oc(-c3cccc(Cl)c3)nc2c1 returned DRD3 agonist inactive.
Screening CC1CN(CCCCOc2ccc(F)cc2)CC(C)O1 (stereo not drawn) returned Giardia killer inactive, B2AR arrestin inactive, DRD3 antagonist -50.3 and DRD3 agonist inactive.
Screening C=CC[N+]1([C@H]2C[C@H]3[C@@H]4CC[C@H]5C[C@H](O)[C@@H](N6CCOCC6)C[C@]5(C)[C@H]4CC[C@]3(C)[C@H]2OC(C)=O)CCCC1 returned DRD3 agonist inactive.
For COc1ccc2sc(-c3ccc(SC)cc3)c(C#CCO)c2c1 the results were Giardia killer inactive, B2AR arrestin inactive, DRD3 antagonist inactive and DRD3 agonist 62.
Screening O=C(OCCN1CCCCC1)c1cccc(Cl)c1 returned Giardia killer inactive, B2AR arrestin inactive, DRD3 antagonist -102 and DRD3 agonist inactive.
For CCc1ccc(C2=NN(CCC(=O)NCCc3ccccc3)C(=O)CC2)cc1 the results were DRD3 agonist inactive.
